Experiment [1] in a line: qHTS assay to test for compound auto fluorescence at 535 nm (green) in HEK293 cells (AID 720680). (In general: Quantitative high-throughput screening tests each substance at several concentrations.)
Experiment [2] in a line: qHTS assay to test for compound auto fluorescence at 460 nm (blue) in HEK293 cell free culture (AID 720681). The essentials:
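Compounds were added to cell-free DMEM with 10% FBS and fluorescence read directly. The blue channel used 405 nm excitation and 460 nm emission, with triamterene as the reference fluorophore.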

Experiment [3] is described as follows: qHTS assay to test for compound auto fluorescence at 535 nm (green) in HEK293 cell free culture (AID 720682). The essentials: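 Each library compound, or DMSO control, is added by pintool to medium alone, comprising DMEM and 10% FBS. Emission at 535 nm following 485 nm excitation is quantified against fluorescein.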
Experiment [4] can be described thus: qHTS assay to test for compound auto fluorescence at 590 nm (red) in HEK293 cell free culture (AID 720683). The essentials: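 Cell-free wells of DMEM with 10% FBS received compound, and intrinsic fluorescence was read at excitation/emission 540/590 nm. Values expressed as equivalence to Rose Bengal sodium.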
Experiment [5] is described as follows: qHTS assay to test for compound auto fluorescence at 590 nm (red) in HepG2 cell free culture (AID 720684). The essentials:
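Auto fluorescence equivalency versus Rose Bengal sodium, red channel Ex/Em 540/590 nm; compounds in cell-free MEM/10% FBS; DMSO vehicle control.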

The nature of experiment [6]: qHTS assay to test for compound auto fluorescence at 460 nm (blue) in HepG2 cell free culture (AID 720685). The procedure, abridged:
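Cell-free plates of MEM plus 10% FBS received 23 nL compound or DMSO vehicle; blue-channel (405/460 nm) intensity scored against triamterene as reference fluorophore.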

Experiment [7] can be described thus: qHTS assay to test for compound auto fluorescence at 535 nm (green) in HepG2 cell free culture (AID 720686).
Experiment [8] is described as follows: qHTS assay to test for compound auto fluorescence at 460 nm (blue) in HepG2 cells (AID 720687). The essentials: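 HepG2 cells in MEM with 10% FBS, attached overnight at 37 C, were exposed to compound or DMSO for 1 hr at 37 C, 5% CO2. Blue fluorescence was read at 405/460 nm, with triamterene as reference fluorophore.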
The target in experiment [9] is Glucocorticoid receptor (Homo sapiens) (UniProt P04150). Kind of experiment: qHTS assay to identify small molecule agonists of the glucocorticoid receptor (GR) signaling pathway (AID 720691; active means well fitted activation curve with a large enough effect in the signal ratio in the repeat runs, not every such curve was filed as active; the % refers to the signal ratio). The procedure, abridged:
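A HeLa cervical cancer line expressing GR and a glucocorticoid response element-driven beta-lactamase gene is treated with compounds for 18 h; LiveBLAzer B/G FRET substrate is then applied and fluorescence read.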

Experiment [10] has the same target. Kind of experiment: qHTS assay to identify small molecule antagonists of the glucocorticoid receptor (GR) signaling pathway (AID 720692; active means well fitted inhibition curve with a large enough effect in the signal ratio in the repeat runs, not every such curve was filed as active; the % refers to the signal ratio; further: potency means the concentration at half of the fitted maximal effect). The essentials: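 GRE-bla HeLa line, dex-stimulated (5 nM final). Compound exposure 18 h, 37 C. Beta-lactamase FRET read after 2 h RT substrate.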
A short description of experiment [11]: qHTS assay to identify small molecule antagonists of the glucocorticoid receptor (GR) signaling pathway - cell viability counter screen (AID 720693). Further: nearly all actives have a fitted effect of over 55% in size.
The nature of experiment [12]: qHTS assay for identifying genotoxic compounds that show differential cytotoxicity against isogenic chicken DT40 cell lines with known DNA damage response pathways - Rev3 mutant cell line (AID 743014). Further: nearly all actives have a fitted effect of over 55% in size. Further: potency means the concentration at half of the fitted maximal effect.
A short description of experiment [13]: qHTS assay for identifying genotoxic compounds that show differential cytotoxicity against isogenic chicken DT40 cell lines with known DNA damage response pathways - Rad54/Ku70 mutant cell line (AID 743015). Further: nearly all actives have a fitted effect of over 60% in size. Further: potency means the concentration at half of the fitted maximal effect.
Experiment [14] has as its target Androgen receptor (Homo sapiens) (UniProt P10275). Kind of experiment: qHTS assay to identify small molecule antagonists of the androgen receptor (AR) signaling pathway (AID 743035; active means well fitted inhibition curve with a large enough effect in the signal ratio in the repeat runs, not every such curve was filed as active; the % refers to the signal ratio). The essentials:
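In this cell-based reporter screen, compounds were tested in concentration series against R1881-activated HEK293 cells expressing beta-lactamase under UAS control; after 16 h at 37C, FRET substrate was added and fluorescence read 2 h later.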

The target is the same in experiment [15]. Kind of experiment: qHTS assay to identify small molecule agonists of the androgen receptor (AR) signaling pathway (AID 743036; active means well fitted activation curve with a large enough effect in the signal ratio in the repeat runs, with a control signal flat, not every such curve was filed as active; the % refers to the signal ratio). The procedure, abridged:
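Following a 4 h settling period, AR-UAS-bla HEK293 cells were dosed with compounds for 16 h at 37C. A 2 h room-temperature incubation with LiveBLAzer B/G FRET substrate preceded the fluorescence measurement.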

Experiment [16] shares this target. Put plainly: qHTS assay to identify small molecule agonists of the androgen receptor (AR) signaling pathway using the MDA cell line (AID 743040; further: nearly all actives have a fitted effect of over 20% in size). The procedure, abridged: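 Testing was done with the MDA-kb2 AR-luc line, a human breast carcinoma stably transfected with MMTV-luciferase containing AR and GR response elements. Cells were exposed 16 h at 37C before ONE-Glo luminescence detection.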

The nature of experiment [17]: qHTS assay to identify small molecule antagonists of the androgen receptor (AR) signaling pathway using the MDA cell line - cell viability counter screen (AID 743041; further: nearly all actives have a fitted effect of over 45% in size). The essentials:
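Compound exposure lasted 16 h at 37C in MDA-kb2 AR-luc cells stimulated with R1881. Protease-based CellTiter-Fluor reagent was applied for the final 30 min and fluorescence measured.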

Experiment [18] deals with Androgen receptor (Homo sapiens) (UniProt P10275). Kind of experiment: qHTS assay to identify small molecule antagonists of the androgen receptor (AR) signaling pathway using the MDA cell line (AID 743042; further: nearly all actives have a fitted effect of over 55% in size). The essentials: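 MDA-kb2 breast carcinoma cells carrying MMTV-luciferase (AR/GR responsive) were co-treated with compounds and the agonist R1881 for 16 h at 37C. Inhibition read as ONE-Glo luminescence; CellTiter-Fluor fluorescence measured in parallel for cytotoxicity.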

Experiment [19] is described as follows: qHTS assay for identifying genotoxic compounds that show differential cytotoxicity against isogenic chicken DT40 cell lines with known DNA damage response pathways - wild type cell line (AID 743012). Further: nearly all actives have a fitted effect of over 60% in size. Further: potency means the concentration at half of the fitted maximal effect. The essentials: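 300 wt DT40 cells/well; cpd (DMSO) pintool-transferred after ~0.5 h at 37 C/5% CO2; 40 h incubation; CellTiter-Glo added, 30 min RT; luminescence read.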

Experiment [20] in a line: qHTS assay to identify small molecule antagonists of the androgen receptor (AR) signaling pathway - cell viability counter screen (AID 743033; further: nearly all actives have a fitted effect of over 45% in size).

Values without a mark were called inactive. Inconclusive results are not listed. Active and inactive are the calls of the source. Unless noted, the call rests on the fitted dose curve; in most records, active means well fitted curve in the direction sought with a large enough effect in the repeat runs; inconclusive means weak or mixed curves; inactive means no such curve, though single readings can be large; an effect the other way counts as inactive or inconclusive.
On the % scale 0 is the no-effect control and ±100 the full control effect.

Sequence of Androgen receptor (Homo sapiens) (P10275 whole entry, looked up): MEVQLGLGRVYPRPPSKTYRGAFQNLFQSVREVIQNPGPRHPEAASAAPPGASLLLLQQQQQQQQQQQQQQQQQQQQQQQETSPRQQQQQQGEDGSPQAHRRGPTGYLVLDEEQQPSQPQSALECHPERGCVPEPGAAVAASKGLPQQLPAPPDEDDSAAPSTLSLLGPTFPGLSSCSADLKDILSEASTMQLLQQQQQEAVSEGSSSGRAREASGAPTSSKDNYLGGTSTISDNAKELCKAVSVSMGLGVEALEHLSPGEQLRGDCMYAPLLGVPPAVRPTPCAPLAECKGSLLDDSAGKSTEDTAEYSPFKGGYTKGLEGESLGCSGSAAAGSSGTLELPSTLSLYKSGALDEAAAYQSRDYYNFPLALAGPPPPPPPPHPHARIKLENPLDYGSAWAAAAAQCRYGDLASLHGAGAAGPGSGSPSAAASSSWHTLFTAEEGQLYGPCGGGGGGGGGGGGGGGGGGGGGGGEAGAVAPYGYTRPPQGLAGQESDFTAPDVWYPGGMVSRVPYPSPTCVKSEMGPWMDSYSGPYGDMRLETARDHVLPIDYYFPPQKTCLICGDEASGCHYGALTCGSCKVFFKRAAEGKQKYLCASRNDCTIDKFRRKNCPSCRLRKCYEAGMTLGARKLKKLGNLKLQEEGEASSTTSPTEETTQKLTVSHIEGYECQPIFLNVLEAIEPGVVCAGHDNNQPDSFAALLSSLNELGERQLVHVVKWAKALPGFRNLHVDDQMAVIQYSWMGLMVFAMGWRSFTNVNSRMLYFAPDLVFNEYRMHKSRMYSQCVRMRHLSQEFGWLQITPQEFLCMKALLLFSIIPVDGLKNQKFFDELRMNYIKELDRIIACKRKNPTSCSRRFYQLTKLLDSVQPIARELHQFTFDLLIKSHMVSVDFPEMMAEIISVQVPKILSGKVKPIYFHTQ
Sequence of Glucocorticoid receptor (Homo sapiens) (P04150 whole entry, looked up): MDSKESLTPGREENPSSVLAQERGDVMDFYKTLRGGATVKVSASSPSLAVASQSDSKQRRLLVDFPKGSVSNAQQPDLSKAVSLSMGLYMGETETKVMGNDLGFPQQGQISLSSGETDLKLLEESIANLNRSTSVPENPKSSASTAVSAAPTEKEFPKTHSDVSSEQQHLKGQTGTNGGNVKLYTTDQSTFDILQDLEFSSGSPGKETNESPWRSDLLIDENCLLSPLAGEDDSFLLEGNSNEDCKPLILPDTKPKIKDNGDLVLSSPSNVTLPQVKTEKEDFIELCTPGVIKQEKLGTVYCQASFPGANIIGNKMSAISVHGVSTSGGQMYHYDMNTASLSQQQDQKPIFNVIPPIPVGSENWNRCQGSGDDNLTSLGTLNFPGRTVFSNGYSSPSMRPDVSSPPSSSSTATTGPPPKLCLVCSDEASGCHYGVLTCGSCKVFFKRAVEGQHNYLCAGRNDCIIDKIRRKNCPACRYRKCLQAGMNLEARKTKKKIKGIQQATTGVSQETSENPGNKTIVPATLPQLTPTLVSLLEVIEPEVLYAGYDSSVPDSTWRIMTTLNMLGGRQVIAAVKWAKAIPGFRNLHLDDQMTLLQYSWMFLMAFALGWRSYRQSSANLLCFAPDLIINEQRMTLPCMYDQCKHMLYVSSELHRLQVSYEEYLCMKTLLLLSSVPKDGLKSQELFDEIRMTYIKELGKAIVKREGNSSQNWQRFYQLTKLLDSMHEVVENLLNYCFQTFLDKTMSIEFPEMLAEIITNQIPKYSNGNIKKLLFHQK

On to `CC(C)CC#N`, for which the compound was classed as inactive in experiment [1], in experiment [2], in experiment [3], in [4], in [5] and in experiment [6]. Further, the compound was called inactive in experiment [7], in experiment [8], in experiment [9], in experiment [15] and in [18]. The Potency entry in experiment [10], in experiment [11], in experiment [12], in experiment [13], in experiment [14] and in [16] was “inactive” throughout. In addition, the Potency result in experiment [17] is “inactive”.

Turning to `CNC(=O)O/N=C(\C)SC`, the call in experiment [1], in experiment [2], in experiment [3], in experiment [4], in [5] and in experiment [6] was inactive. For the same compound, the compound was classed as inactive in experiment [7], in experiment [8] and in [9]. For the same compound, the Potency entry in experiment [11], in experiment [19], in experiment [12], in [13], in experiment [20] and in experiment [17] was “inactive” in each case.

As for `CCOP(=S)(OCC)SCSP(=S)(OCC)OCC`, the result in [1], in experiment [2], in [3], in [4], in [5] and in experiment [6] was inactive. The result in [7] and in [8] was inactive. Besides, the Potency entry in experiment [10], in experiment [11] and in experiment [17] was “inactive” in each case. Further, the Potency is 54.5 µM (active) in experiment [19], 61.1 µM (active) in experiment [12] and 61.1 µM (active) in experiment [13].

As to `CC1=C(C(=O)Nc2ccccc2)S(=O)(=O)CCO1`, the compound was called inactive in [1], in [2], in experiment [3], in experiment [4], in experiment [5] and in experiment [6]. Moreover, the outcome in experiment [7] and in experiment [8] was inactive. The figures for the Potency in [10], in experiment [12] and in [13] were 48.9 µM (active), 15.3 µM (active) and 17.2 µM (active), respectively. Besides, the Potency result in experiment [11] and in experiment [20] was “inactive” in each case.

Consider `CC(C)CC(N(C)C)C1(c2ccc(Cl)cc2)CCC1` (centres undefined), for which the call in experiment [1], in experiment [2], in experiment [3], in experiment [4], in experiment [5] and in experiment [6] was inactive. For the same compound, the outcome in [7] and in experiment [8] was inactive. Moreover, the Potency result in experiment [10], in experiment [11], in experiment [12] and in experiment [17] was “inactive” in each case.

For `CNNC`, the compound was called inactive in experiment [1], in experiment [2], in [3], in experiment [4], in experiment [5] and in [6]. For the same compound, the call in experiment [7] and in experiment [8] was inactive. Further, the Potency result in [10], in experiment [11], in experiment [19], in [12], in experiment [13] and in [20] was “inactive” each time. In addition, the Potency result in experiment [17] is “inactive”.

For the compound `CCOC(=O)NC(=S)Nc1ccccc1NC(=S)NC(=O)OCC`, the compound was called inactive in [1], in experiment [2], in [3], in experiment [4], in [5] and in experiment [6]. Moreover, the call in [7], in experiment [8] and in experiment [9] was inactive. Also, the Potency entry in [11] and in experiment [17] was “inactive” throughout. The Potency in [19] was 61.1 µM (active); in experiment [12] it was 30.6 µM (active); in [13] it was 48.6 µM (active).

As for `ClC(Cl)C(Cl)Cl`, the call in [1], in experiment [2], in experiment [3], in experiment [4], in experiment [5] and in experiment [6] was inactive. For the same compound, the result in [7] and in experiment [8] was inactive. Further, the Potency result in experiment [10], in experiment [11], in experiment [19], in [12], in experiment [13] and in [20] was “inactive” throughout. The Potency result in experiment [17] is “inactive”.

Consider `CN1CCC(O)(c2ccc(F)cc2)C(C(=O)c2ccc(F)cc2)C1` (centres undefined), for which the outcome in experiment [1], in experiment [2], in experiment [3], in experiment [4], in experiment [5] and in experiment [6] was inactive. The compound was classed as inactive in experiment [7], in experiment [8] and in [9]. Besides, the Potency result in experiment [11] and in experiment [20] was “inactive” in each case. In addition, the Potency in experiment [12] and in [13] was 13.3 µM (active) in each case.

As for `O=C(Nc1ccccc1)c1ccccc1I`, the compound was classed as inactive in [1], in [2], in [3], in [4], in experiment [5] and in [6]. The compound was called inactive in [7], in [8], in [15] and in experiment [18]. In addition, the Potency result in experiment [10], in [11], in experiment [20], in experiment [16] and in experiment [17] was “inactive” in each case. The Potency in experiment [19] is 48.6 µM (active); in experiment [12], 27.3 µM (active); in [13] it was 61.1 µM (active).

As for `O=C(CCCN1CCC(n2c(=O)[nH]c3ccccc32)CC1)c1ccc(F)cc1`, the fluorescence, % of fluorescein in [1] was 0.0703% [at 18.6 µM]. Moreover, the fluorescence, % of fluorescent control in experiment [2] is 0.0625% [at 18.6 µM]; in [4], -0.0219% [at 18.6 µM]; in [6], -0.0144% [at 18.6 µM]; in experiment [8], 0.0395% [at 18.6 µM]. Also, the activity change in [3] was -0.0154% [at 18.6 µM]. For the same compound, the fluorescence, % of Rose Bengal in experiment [5] was 0.463% [at 18.6 µM]. In experiment [7], the fluorescence, % of fluorescein control was 0.027% [at 18.6 µM]. The Potency entry in experiment [10], in experiment [11], in experiment [20], in experiment [14], in experiment [16] and in experiment [17] was “inactive” throughout. The results for the Potency in experiment [19] and in experiment [13] were 12.7 µM (active) and 10.1 µM (active), respectively. The compound was classed as inactive in [15] and in [18].

In the case of `O=C(O)c1ccc2[nH]cc(CCCCN3CC=C(c4ccccc4)CC3)c2c1`, the call in experiment [1], in [2], in experiment [3], in experiment [4], in experiment [5] and in experiment [6] was inactive. Besides, the compound was called inactive in experiment [7], in experiment [8], in experiment [15] and in experiment [18]. For the same compound, the Potency entry in experiment [10], in [11], in [19], in [12], in experiment [13] and in [20] was “inactive” throughout. Also, the Potency entry in experiment [14], in experiment [16] and in experiment [17] was “inactive” throughout.
